High-throughput results (PubChem BioAssay)
SMN2 splice up: qHTS Assay for Enhancers of SMN2 Splice Variant Expression; 2.8% of 210,000 active; HEK293 SMN2-luciferase splicing reporter, luminescence, 30-36 h; Potency, µM (top dose mostly 46.1 µM), for inactives: at the highest dose activity change, positive = activation, usual class: activators; AID 1458, 2008; further: % of control where 0% means no effect; nearly all actives have a fitted effect of over 55% in size
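HEK293 cells carry an SMN2 minigene-luciferase reporter in which exon 7 inclusion puts luciferase in frame. Cells were seeded at 2000 cells/well, attached for 10-12 hours, then exposed to compounds for 30-36 hours at 37C before ONE-Glo luminescence.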
Rab9 prom act: qHTS Assay for Rab9 Promoter Activators. Huh7 Rab9 promoter-luciferase reporter, luminescence, 24 h. Potency, µM (titrated, usually from 9.22 µM), for inactives: top-dose activation, negative = inhibition, actives largely listed as activators. 2.8% of 320,000 active; further: % of control where 0% means no effect; nearly all actives have a fitted effect of over 60% in size
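Measured in stably transfected Huh7 cells bearing a Rab9 promoter–luciferase construct: 24 h compound treatment at 37 °C, followed by luminescence detection.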
ELG1 genotoxic: qHTS screen for small molecules that induce genotoxicity in human embryonic kidney (HEK293T) cells expressing luciferase-tagged ELG1. HEK293T ELG1-luciferase reporter, luminescence, 16 h. Potency, µM (top dose mostly 46 µM), without a hit: top-dose activity change, positive = activation, usual class: activators. 1.3% of 330,000 active. AID 504466, 2011; further: % of control where 0% means no effect; nearly all actives have a fitted effect of over 60% in size
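Step 1: seed 2,000 HEK293T ELG1-luciferase cells per well. Step 2: add compound or DMSO, incubate 16 hr at 37 °C. Step 3: ONE-Glo, 30 min at room temperature, read luminescence.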
NPC1 promoter act: qHTS Assay for NPC1 Promoter Activators | Huh7 NPC1 promoter luciferase reporter, 24 h | Potency, µM (doses to about 9.22 µM), for inactives: at the highest dose activation, usual class: activators | 2.4% of 320,000 active | AID 485313, 2010; further: % of control where 0% means no effect; nearly all actives have a fitted effect of over 60% in size
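Stable NPC1-promoter luciferase Huh7 line; cpd (DMSO) 24 h, 37 °C, 5% CO2; Amplite luciferase reagent 10 min RT; luminescence readout. qHTS format.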
FLuc modulator: qHTS profiling assay for firefly luciferase inhibitor/activator using purifed enzyme and Km concentrations of substrates (counterscreen for miR-21 project) | Potency, µM (series often up to 57.5 µM), inactives show top-dose activity change, negative = inhibition, actives largely listed as inhibitors | 6.9% of 360,000 active | AID 588342, 2011 | purified FLuc, Km substrates, luminescence inhibition;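 further: plate controls were vehicle for no effect and reference inhibitor for full effect; nearly all actives have a fitted effect of over 55% in size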
Target sequence (P08659 whole entry, looked up): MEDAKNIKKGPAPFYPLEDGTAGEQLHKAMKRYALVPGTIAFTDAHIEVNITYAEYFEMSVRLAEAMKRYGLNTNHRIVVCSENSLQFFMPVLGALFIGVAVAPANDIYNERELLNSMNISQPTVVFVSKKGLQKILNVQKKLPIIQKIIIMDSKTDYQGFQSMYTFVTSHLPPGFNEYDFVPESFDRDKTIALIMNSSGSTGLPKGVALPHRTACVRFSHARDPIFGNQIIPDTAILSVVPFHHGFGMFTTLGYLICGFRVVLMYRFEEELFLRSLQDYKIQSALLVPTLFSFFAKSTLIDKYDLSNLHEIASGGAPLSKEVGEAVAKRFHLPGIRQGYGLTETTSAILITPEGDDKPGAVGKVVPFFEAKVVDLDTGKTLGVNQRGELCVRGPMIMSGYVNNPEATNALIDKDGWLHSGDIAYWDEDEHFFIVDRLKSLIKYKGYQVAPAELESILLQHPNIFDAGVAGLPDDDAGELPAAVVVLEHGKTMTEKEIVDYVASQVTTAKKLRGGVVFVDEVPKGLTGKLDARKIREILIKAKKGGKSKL
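Purified P. pyralis luciferase (10nM final) with 10uM D-luciferin and 10uM ATP (Km levels) in 50mM Tris acetate pH 7.5, 10mM Mg acetate, 0.01% Tween-20, 0.05% BSA; qHTS 6-point titration, ~60 µM downward; luminescence read.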
ELG1 DNA repair: qHTS screen for small molecules that inhibit ELG1-dependent DNA repair in human embryonic kidney (HEK293T) cells expressing luciferase-tagged ELG1; HEK293T ELG1-luciferase reporter, luminescence, 16 h; DNA damage induced by 5-fluorouridine; Potency, µM (doses to about 46.1 µM), for inactives: at the top dose activity change, negative = inhibition, most hits filed as inhibitors; 2.3% of 330,000 active; further: on the % scale 0 is the no-effect control and ±100 the full control effect; nearly all actives have a fitted effect of over 55% in size
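Cells (2,000 per well) received 5-fluorouridine plus test compound or DMSO and were incubated 16 hr at 37 °C, 5% CO2. Luciferase activity was read by luminescence 30 min after ONE-Glo addition; signal suppression marked inhibition of damage-induced ELG1 function.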
The depositor's hits bear a star; ? = inconclusive; . = no result given; [ ] = remark or other dose. Sampled rows, rich in hits. Any-hit rate of the full collection: about 9.2%. The call rests on the fitted dose curve; in most records, active means well fitted curve in the direction sought with a large enough effect; inconclusive means small, poorly fitted or top-dose-only effect, or another doubt; inactive means no such curve, though single readings can be large; an effect the other way counts as inactive or inconclusive. Potency means the concentration at half of the fitted maximal effect.

SMILES	SMN2 splice up	Rab9 prom act	ELG1 genotoxic	NPC1 promoter act	FLuc modulator	ELG1 DNA repair
Cc1cccc(CN2C(=O)N(c3ccc(C(C)C)cc3)S(=O)(=O)c3ccccc32)c1	.	.	.	.	-3%	.
Cn1cccc1/C=C1\SC(=Nc2cccc(O)c2)NC1=O	.	?	?	12%	12µM*	?
Brc1ccc(-c2ccc(CNCc3ccccn3)o2)cc1	.	3%	3%	24%	15µM*	28%
COc1ccc(NC(=O)CCc2ccccc2)cc1S(=O)(=O)N1CCCCC1	.	-15%	1%	-2%	0%	-18%
Cc1ccc(F)cc1NC(=O)CCc1c(C)nn(-c2ccc(N3CCCC3)nn2)c1C	.	.	.	.	-17%	.
CCCCc1cc2c(cn1)=C(OC(=O)C1CCCC1)C(C)(OC(=O)CC)C(=O)C=2 (stereo not given)	-2%[9.22 µM]	.	.	.	.	.
CO[C@]12CC(COC(=O)c3cncc(Br)c3)CN(C)[C@@H]1Cc1cn(C)c3cccc2c13 (stereo not given in full)	-11%	.	.	.	.	.
CCCCCCCC/C=C/CCCCCCCCOP(=O)([O-])OCC[N+](C)(C)C	1%	.	.	.	.	.
COc1ccccc1NC(CC(=O)c1ccccc1)C(=O)OCC(=O)c1ccc(C)c(C)c1 (stereo not given)	8.9µM*	19%	2.1µM*	16%	3µM*	?
Cc1ccccc1C=O	0%	-1%	2%	-1%	0%	16%
Fc1ccc(F)c(C2=NNC(=Nc3ccccc3F)SC2)c1	-22%	30%	?	?	12µM*	?
COc1ccc(C(=O)C(CN2CCCC2)c2ccccc2)cc1 (stereo not given)	-76%	-19%	-8%	0%	4%	16µM*
Cc1ccc(NC(=O)C2CCCN2c2nn3c(=O)cc(C)nc3s2)cc1 (stereo not given)	.	6%	2%	-1%	0%	1%
COc1ccc(N(C)C(=O)c2cc3c(s2)-c2ccccc2OC3)c(OC)c1	.	-6%	-4%	0%	2%	?
Cc1ccc2c(c1)N(CC(=O)NC1CCCCC1)C(=O)c1cccnc1O2	.	3%	2%	-1%	1%	18%
Cc1ccnc(N/N=C/c2ccccc2)n1	13µM*	1.3µM*	?	2.5µM*	7.6µM*	?
C(=N\n1cnnc1)/c1ccc(-c2ccccc2)cc1	-14%	2%	3%	3%	?	0%
O=C(CSc1nncs1)NC(=O)Nc1ccc2c(c1)OCCO2	.	3.5µM*	?	?	15µM*	?
Cc1cccc(-c2nnn3c2nc(NCCc2ccc(S(N)(=O)=O)cc2)c2ccccc23)c1	12%	-6%	13%	2%	2%	2.6µM*
Cn1c(C(C#N)C(=O)c2ccco2)nc2ccccc21 (stereo not given)	29%	7%	16%	-1%	17µM*	?
O=C1/C(=C/c2ccc([N+](=O)[O-])cc2)CCC1C1CCCC1 (stereo not given)	.	-1%[1.84 µM]	13%	-6%	0.76µM*	?
COc1ccc(S(=O)(=O)N(C(C)=O)c2ccc(OC(C)=O)c3ccccc23)cc1[N+](=O)[O-]	.	-3%	-14%	-1%	0%	15µM*
COc1ccc(CNC(=O)CN2C(=O)c3ccccc3C2=O)cc1	.	2%	2%	-2%	?	11%
CCOc1ccccc1N1CCN(CC(=O)Nc2ccccc2C(=O)NC2CC2)CC1	.	0%	-8%	1%	.	?
CC(Nc1nc(N2CCNCC2)nc2ccccc12)c1ccccc1 (stereo not given)	-30%	4%	-3%	-1%	0%	1%
O=C(NC1CCCCCC1)c1ccco1	.	9%	6%	-1%	4%	16%
